Measurements: PubChem BioAssay (EPA / NIEHS)
Active and inactive are the calls of the source. The calls were made as follows: active = hit-call score of the fitted dose curve at least 0.9, where 1 is the maximum; inactive = score below 0.9.

The molecules below were run on Interleukin 6 (IL6), IL6 (gene 3569) (assay: LTEA_HepaRG_IL6: Life Technologies and Expression Analysis (LTEA) Assay for Interleukin 6 (IL6) using HepaRG (AID 2283509)). Details: mRNA level, 48 h; actives raise or lower the signal.
Method: LTEA_HepaRG is a cell based, multiplexed-readout assay that uses HepaRG, a human liver cell line, with measurements taken at 48 hours after chemical dosing on a 96-well plate.LTEA_HepaRG_IL6 is one of 102 assay component(s) measured in the LTEA HepaRG cell culture assay. It is a marker of Inflammation.Data from the assay component LTEA_HepaRG_IL6 was analyzed into 1 endpoint. This assay endpoint, LTEA_HepaRG_IL6, was analyzed with bidirectional fitting relative to DMSO as the negative control and baseline of activity. Using a type of inducible reporter, measures of mRNA induction for gain or loss-of-signal activity can be used to understand regulation of transcription factor activity. To generalize the intended target to other relatable targets, this assay endpoint is annotated to the cytokine intended target family, where the subfamily is interleukins.
A total of 1060 chemcials from the ToxCast library were tested in eight-point concentration-response experiments. Cell culture and cytotoxicity assays were conducted at Thermo Fisher Scientific's Custom Services facility (Madison, WI). A single lot of human HepaRG cells (Thermo Fisher Scientific, Frederick, MD) was used for the cell culture experiments. 96-well format collagen type I coated plates of human HepaRG cells were prepared using established methods. Briefly, cryopreserved HepaRG cells were thawed, plated at a density of approximately 100,000 cells/well in HepaRG Thaw, Plate, and General Purpose media (HPRG770, Thermo Fisher Scientific), and incubated for 48 hours. 0.5% DMSO was selected as vehicle control to balance the requisite need of DMSO in HepaRG cultures to maintain differentiation (for example, baseline metabolism, proportions of hepatocytes vs. cholangiocytes), while enabling further hepatic receptor pathway activation (for example, PXR and CAR) in response to chemical exposure. 48 hours after plating, the culture medium was replaced with HepaRG Serum-Free Incudtion Media. Cells were exposed to each test chemical in duplicate and maintained in CO2 incubators for another 48 hours. Chemical plates were thawed to room temperature and 200x concentrations of treatment groups were prepared. 8-point conentration-reponse curves were made with the highest exposure at 100 uM, followed by half-log dilutions, all in 0.5% DMSO. Each test plate contained variouse controls, induction positive controls (1mM phenobarbital), cytotoxicity positive controls ([…] aflatoxin B1), vehicle controls (0.5% DMSO), and total lysis controls (0.5% DMSO). Cell morphology images were taken using an Essen IncuCyte FLR automated microscope, with six 96-well plates imaged in about 24 minutes. Images were captured and exported and JPEG files. Spent culture media was transfered to black-well plates for the LDH assay, and remaining media was sorted at -80 C for later use. Cells were treated with RLT buffer and frozen until shipped for gene expression analysis. Total RNA was isolated from the cell suspension in 75 uL of Buffer RLT (Qiagen, Germantown, MD 20874) by Quintiles/Expression Analysis (Durham, NC) using a custom isolation procedure. Total RNA from each plate well was transferred to a preamplification plate. Fluidigm's 96.96 Dynamic ArrayTM (Fluidigm, Amsterdam, the Netherlands) technology was used for gene expression analyses by quantitative reverse transcription polymerase chain reaction (qRT-PCR, performed by Quintiles/Expression Analysis, Durham, NC)89. Standard TaqManTM Assays (Applied Biosystems/ThermoFisher Scientific, Foster City, CA) were used to assess the expression of 93 genes selected based on their selectivity and sensitivity to important hepatic receptors known to be modulated by environmental chemicals; importance in human hepatocyte functionality; and hepatotoxicity. […]

SMILES | outcome | AC50
Cc1ccccc1O | inactive | –
ClC1=C(Cl)[C@]2(Cl)[C@@H]3[C@@H]4C[C@@H]([C@H]5O[C@@H]45)[C@@H]3[C@@]1(Cl)C2(Cl)Cl | inactive | –
CCOCCOC(C)=O | inactive | –
Cc1ccc(O)c(C)c1 | inactive | –
C1CC2OC2CC1C1CO1 (stereo not given) | inactive | –
Clc1ccc(C(Cl)(Cl)Cl)cc1 | inactive | –
O=C(O)C(F)(F)C(F)(F)C(F)(F)C(F)(F)C(F)(F)C(F)(F)C(F)(F)C(F)(F)C(F)(F)F | – | 71.7 µM (active)
C=CC(N)=O | inactive | –
CC(C)(c1ccccc1)c1ccc(O)cc1 | inactive | –
O=C(N[C@H]1CN2CCC1CC2)c1cc2ccoc2cn1 | inactive | –
O=S(=O)(O)C(F)(F)C(F)(F)C(F)(F)C(F)(F)F | inactive | –
CCOC(=O)C(O)(c1ccc(Cl)cc1)c1ccc(Cl)cc1 | inactive | –
C[C@]12CCC(=O)C=C1CC[C@@H]1[C@@H]2CC[C@]2(C)C(=O)CC[C@@H]12 | – | 9.92 µM (active)
ClC(Cl)=C(c1ccc(Cl)cc1)c1ccc(Cl)cc1 | inactive | –
O=C(O)C(F)(F)C(F)(F)C(F)(F)C(F)(F)C(F)(F)C(F)(F)C(F)(F)C(F)(F)F | – | 78.6 µM (active)
Cc1ccccc1[N+](=O)[O-] | inactive | –
CCCCCCOC(=O)c1ccccc1C(=O)OCCCCCC | inactive | –
Clc1ccc(Cl)cc1 | inactive | –
CO/C=C(/C(=O)OC)c1ccccc1COc1cccc(C(F)(F)F)n1 | – | 9.02 µM (active)
CN(C)c1nc(=O)n(C2CCCCC2)c(=O)n1C | inactive | –

SMILES | outcome | AC50
CC#Cc1cc(C)nc(Nc2ccccc2)n1 | – | 23.6 µM (active)
CCCCCCCCCc1ccc(O)cc1 | inactive | –
CCC(C)c1cc([N+](=O)[O-])cc([N+](=O)[O-])c1O (stereo not given) | – | 4.95 µM (active)
C[C@]12CCC(=O)C=C1CC[C@@H]1[C@@H]2CC[C@@]2(C)[C@H]1CC[C@]2(C)O | inactive | –
CCOP(=S)(OCC)SCSC(C)(C)C | inactive | –
CN(C)CCO | inactive | –
CCC(C)(c1ccc(O)cc1)c1ccc(O)cc1 | inactive | –
Cc1ccccc1CO[C@@H]1C[C@@]2(C(C)C)CC[C@]1(C)O2 | inactive | –
Cc1cccc([N+](=O)[O-])c1 | inactive | –
CC1=C2C[C@H]3[C@@H](CC=C4C[C@@H](O)CC[C@@]43C)[C@@H]2CC[C@]12O[C@@H]1C[C@H](C)CN[C@H]1[C@H]2C | inactive | –
CCCCCCCCOC(=O)c1ccccc1C(=O)OCCCCCCCC | inactive | –
Nn1cnnc1 | inactive | –
Oc1ccc(C(c2ccc(O)cc2)(C(F)(F)F)C(F)(F)F)cc1 | – | 91.8 µM (active)
CC(c1ccc(O)cc1)(c1ccc(O)cc1)c1ccc(O)cc1 | – | 80.8 µM (active)
CCNc1nc(NC(C)C)nc(SC)n1 | inactive | –
CCC(C)(CC)c1cc(NC(=O)c2c(OC)cccc2OC)on1 | inactive | –
c1ccc(-c2ccccc2)cc1 | inactive | –
c1cc2ccc3cccc4ccc(c1)c2c34 | inactive | –
O=NN(c1ccccc1)c1ccccc1 | inactive | –
C=CC(=O)NCNC(=O)C=C | – | 50 µM (active)
